About 20 (2%) of roughly 1,200 compounds were called active. Where a call stands in place of a potency, no number is given. Not shown: some 23% with an inconclusive outcome. Calls come from the whole dose curve; as a rule, active = well fitted inhibition curve with a large enough effect; inconclusive = small, poorly fitted or top-dose-only effect; inactive = no such curve, though single readings can be large or run the other way. For the sample, actives were picked, then their nearest neighbours and some compounds at random.
Potency is the fitted concentration of half-maximal effect.

Transcriptional regulator ERG (Homo sapiens), sequence (P11308 whole entry, looked up, the tested form may be a part): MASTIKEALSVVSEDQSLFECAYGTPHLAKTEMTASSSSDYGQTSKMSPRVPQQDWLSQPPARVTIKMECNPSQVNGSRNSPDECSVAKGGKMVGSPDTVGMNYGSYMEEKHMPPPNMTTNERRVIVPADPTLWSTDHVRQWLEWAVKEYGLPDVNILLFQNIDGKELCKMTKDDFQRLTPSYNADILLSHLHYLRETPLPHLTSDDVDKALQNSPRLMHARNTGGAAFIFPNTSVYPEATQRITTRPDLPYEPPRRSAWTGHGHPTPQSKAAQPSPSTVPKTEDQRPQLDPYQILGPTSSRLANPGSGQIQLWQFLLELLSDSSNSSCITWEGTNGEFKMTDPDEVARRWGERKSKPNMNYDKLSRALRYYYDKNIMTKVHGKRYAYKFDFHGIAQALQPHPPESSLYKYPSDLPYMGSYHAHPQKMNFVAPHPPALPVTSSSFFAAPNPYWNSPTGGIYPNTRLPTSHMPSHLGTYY

The target in this test is Transcriptional regulator ERG (Homo sapiens) (UniProt P11308). The experiment in a line: qHTS for Small Molecule Inhibitors of the ERG Ets/DNA interaction: HTRF assay against cherry picks. To be noted: His-ERG Ets domain with biotin-DNA; series mostly up to 154 µM. An excerpt:
The Ets family of proteins is a family of ~30 conserved transcription factors defined by the presence of an ~85 amino acid domain referred to as the Ets domain, which mediates sequence-specific DNA binding to a core DNA element GGAA/T.The Ets family member ERG has been linked to several neoplasms. […] More extensive studies of the effects of over-expression of ERG in prostate cells have recently been carried out and have shown that over-expression of ERG results in increased invasion. […] We will carry out a high throughout screen to identify inhibitors of the interaction between ERG and DNA using a fluorescence polarization (FP) assay with a His-tagged ERG Ets domain and fluorescently-labeled DNA probes to develop small molecule inhibitors of this interaction as probes to test this hypothesis and lay the groundwork for the development of targeted therapies against ERG. This is the counterscreen against the cherry picks. NIH Molecular Libraries Probe Production Network [MLPCN] NIH Chemical Genomics Center [NCGC] Grant: NS066464 PI Name: John Bushweller, University of Virgina
2 ul of protein solution (200 nM ERG domain in 300mM KCl, 50mM Tris-HCl, 1mM EDTA, 1mM DTT, pH 7.5); 20 nl Control plate and compound library plate; 2 ul of 200 nM biotin-DNA; incubate for 10 min at RT; 1 ul of anti-His antibody conjugated to the long-life fluorescent cryptate donner […] (5ng/ul) and streptavidin conjugated to the acceptor compound […] (0.2 ng/ul) mix; incubate 10 min and measure FRET (Excitation = 320 nm, Emission = 615, 665 nm).
Turning to `S=C(NCc1ccco1)N1CCN(c2ccccn2)CC1`, the Potency entry is “inactive”. `CCn1nc(C)cc1C(=O)N1CCCC(N2CCN(Cc3ccc4c(c3)OCO4)CC2)C1` (stereo not drawn): the Potency result is “inactive”. Then `CCCN(CC(=O)Nc1ccc(F)c(F)c1F)C(=O)C1CC(=O)N(Cc2ccccc2)C1` (stereo not drawn), with “inactive”; and `Cc1ccc(NC(=O)c2cc3cc(OC(F)(F)F)ccc3[nH]2)cc1`, with “inactive”. Take `O=C(COc1ccccc1)Nc1ccc2c(c1)Cc1cc(NC(=O)COc3ccccc3)ccc1-2`: the Potency result is “inactive”.

On to `O=C(C1CCN(CCc2ccccc2)CC1)N1CCOCC1`, for which the Potency entry is “inactive”. In the case of `COc1ccc(-c2cc(N)n(S(=O)(=O)Cc3ccccc3)n2)c(OC)c1` it was “inactive”; in that of `O=C1c2ccccc2C(=O)c2c1ncn2-c1ccccc1`, 15.8 µM (active); in that of `COc1ccc(CCNC(=O)Cn2cc(C(F)(F)F)cc(Cl)c2=O)cc1`, “inactive”.

Take `CSc1ccccc1NC(=O)CN(C)C(=O)/C=C/c1ccccc1`: the Potency entry is “inactive”. In the case of `COC(OC)c1nc(SCC(=O)Nc2cccc(Cl)c2)ncc1C(=O)O` it was “inactive”; in that of `CC(=O)Nc1sc2c(c1-c1nc3ccccc3s1)CCN(C(C)C)C2`, 3.55 µM (active); in that of `CCn1cc(S(=O)(=O)Nc2ccc(Cl)cc2F)cn1`, “inactive”. Regarding `Cc1ccc2nc3c(c(N)c2c1)CCN3C`, the Potency result is “inactive”.

In the case of `COc1ccc(S(=O)(=O)NNC(=S)NCCc2ccccc2)c(OC)c1`, the Potency result was “inactive”. Regarding `COc1cc(OC)cc(C(=O)NCC(=O)OCc2csc(-c3ccccc3)n2)c1`, the Potency result is “inactive”. In the case of `CCOC(=O)CSc1nc2ccc(NC(=O)c3ccc(F)cc3)cc2s1`, the Potency entry was “inactive”. Take `Cc1occc1C(=O)NCCc1ccc(Cl)cc1`: the Potency result is “inactive”.

Take `COc1cccc2c1C(=N)c1c(O)c3c(c(O)c1C2=O)CC(O)(C(C)=O)CC3OC1CC(N)C(O)C(C)O1` (stereo not drawn): the Potency is 3.98 µM (active). Turning to `Cn1ccc(C(=O)OCC(=O)Nc2ccccc2)n1`, the Potency entry is “inactive”. On to `CCN(CC)c1ccc([N+](=O)[O-])cc1C(=O)O`, for which the Potency entry was “inactive”. Regarding `O=C(C1CC(=O)N(c2ccc(Cl)cc2)C1)N1CCCCCC1` (stereo not drawn), the Potency entry was “inactive”.

Consider `CSc1nc2c(c(=O)[nH]1)C(c1cccc(Br)c1)CC(=O)N2` (stereo not drawn), for which the Potency entry is “inactive”.

For `Cc1[nH]c2ccc(C(=O)OCC(=O)Nc3cccc(S(N)(=O)=O)c3)cc2c1C`, the Potency result was “inactive”. Turning to `CCc1cc(C(=O)OC)c(NC(=O)CN2CCN(C(=O)C3CCCO3)CC2)s1` (stereo not drawn), the Potency entry is “inactive”.

In the case of `COc1ccc(CNC(=O)CN2C(=O)NC3(CCCCCC3)C2=O)cc1OC`, the Potency entry is “inactive”. `Cc1nonc1C1CCCN1C(=O)c1cc(COc2ccc(F)cc2Cl)on1` (stereo not drawn): the Potency entry was “inactive”.

As to `CC(=O)Nc1ccc(S(=O)(=O)Nc2nc3ccccc3nc2Nc2ccc(O)c(C(=O)O)c2)cc1`, the Potency result was “inactive”. Regarding `N#Cc1c(NC(=O)CCCN2C(=O)c3ccccc3C2=O)oc(-c2ccccc2)c1-c1ccccc1`, the Potency entry is “inactive”.

On to `CC(Oc1ccc(F)cc1)C(=O)Nc1ccc(S(=O)(=O)NC2=NCCCCC2)cc1` (stereo not drawn), for which the Potency result was “inactive”. In the case of `COc1ccccc1C(C)NC(=O)c1cc(S(=O)(=O)N2CCCCC2)ccc1C` (stereo not drawn) it was “inactive”; in that of `Cc1cc(F)ccc1NC(=O)c1ccc(NS(=O)(=O)c2cc(C(C)(C)C)ccc2C)cc1`, “inactive”; in that of `CCNc1nc(OCC)nc(N2CCC(Cc3ccccc3)CC2)n1`, “inactive”.

Turning to `O=C(CSC1=NCCS1)NC(NC(=O)CSC1=NCCS1)c1ccccc1`, the Potency result is “inactive”. Take `CCc1cc(C(=O)NNC(=S)Nc2cccc(C)c2)cs1`: the Potency result was “inactive”. Turning to `Cc1nn(-c2ccc(Cl)cc2)c2[nH]c(CCl)cc(=O)c12`, the Potency result is “inactive”.

Turning to `Cc1cc(C)nc(N2CCN(c3nnnn3-c3ccccc3)CC2)n1`, the Potency result was “inactive”. As for `CC(=O)C(c1ccccc1)C(c1ccccc1)C(C)[N+](=O)[O-]` (stereo not drawn), the Potency result was “inactive”. Then `Cc1cc(C)cc(NC(=O)CCOc2ccccc2)c1`, with “inactive”. For the compound `C=CCC[C@H](Cc1ccc(F)cc1)C(=O)OC[C@@H](Cc1c[nH]c2ccccc12)NC(=O)[C@H](CC=C)CC(=O)N(CCO)Cc1ccccc1`, the Potency result was “inactive”. Turning to `Cc1noc(C)c1S(=O)(=O)N(CC(=O)NCc1ccc(F)cc1)c1ccc(C(C)C)cc1`, the Potency result was “inactive”. Regarding `CN(C(=O)COC(=O)c1ccc(F)c(S(=O)(=O)N2CCOCC2)c1)C1CCS(=O)(=O)C1` (stereo not drawn), the Potency result was “inactive”. For the compound `O=C(CCN=C1NS(=O)(=O)c2ccccc21)OCc1ccccc1`, the Potency entry was “inactive”. For `CC(=O)c1cccc(NC(=O)C(C)OC(=O)CCc2nc3ccccc3c(=O)[nH]2)c1` (stereo not drawn), the Potency entry is “inactive”.

On to `Nc1ccc2[nH]ncc2c1`, for which the Potency entry is “inactive”.

As for `O=C1CC(Cc2ccccc2)C(=O)N1c1ccc(Cl)cn1` (stereo not drawn), the Potency result was “inactive”. Then `CCOc1ccc(NC(=O)CN(C)C(=O)c2ccccc2CCc2ccccc2)cc1OCC`, with “inactive”; and `COc1cc(SC)ccc1C(=O)NC(C)C`, with “inactive”; and `CCN(CC(=O)N1CCCCCC1)S(=O)(=O)c1ccc(Cl)cc1`, with “inactive”.

For the compound `COc1ccc(OC)c(NC(=O)Cn2cnc3sc(C)c(S(=O)(=O)N4CCN(c5ccccc5OC)CC4)c3c2=O)c1`, the Potency entry is “inactive”. Then `O=C(NC(c1ccccc1)C(Cl)Cl)c1ccccc1` (stereo not drawn), with “inactive”; and `CC(=O)NNc1cc(N2CCOCC2)nc(N2CCOCC2)n1`, with “inactive”.

With `CCOc1cc(CNc2cccc3[nH]c(C)nc23)ccc1OC`, the Potency result is “inactive”. For `Nc1cccc(N2C(=O)c3cccc4c(N)ccc(c34)C2=O)c1`, the Potency was 39.8 µM (active). As for `COc1ccc(C(=O)NCc2ccc(OCCN(C)C)cc2)cc1OC`, the Potency entry is “inactive”.

With `COc1ccc([N+](=O)[O-])c(OC)c1C(=O)NC(=O)Nc1c(F)c(F)c(F)c(F)c1F`, the Potency result is “inactive”. Turning to `COc1ccc(C(=O)N[C@H](C(=O)N2CCN(c3ccccc3F)CC2)C(C)C)cc1`, the Potency entry was “inactive”. In the case of `Cc1ccnn1-c1ccc(C(=O)OCC(=O)Nc2ccc(F)cc2)cc1`, the Potency entry was “inactive”.

With `Cc1cccc(C(=O)NCCNc2nc3cc(C)c(C)cc3cc2C)c1`, the Potency entry was “inactive”. For `O=C(/C=C/c1ccc([N+](=O)[O-])cc1)NCc1ccco1`, the Potency is 28.2 µM (active). Regarding `CCOC(=O)CC1C(=O)NCCN1C(=O)c1c(F)cccc1F` (stereo not drawn), the Potency result is “inactive”. Consider `COc1ccc(CNC(=O)COC(=O)CCOc2ccccc2)cc1`, for which the Potency entry was “inactive”.

`CCn1c(CSc2ncn[nH]2)nc2cc(C(=O)O)ccc21`: the Potency result was “inactive”. With `COC(=O)C1=C(C)NC(C)=C(C(=O)OC)C1c1ccc(-c2cccc(Cl)c2Cl)o1`, the Potency result is “inactive”. `O=C1[C@H]2[C@@H](c3ccc(F)cc3)N3C(=O)N(c4cccc(F)c4)C(=O)[C@@]3(Cc3ccccc3)[C@H]2C(=O)N1C1CCCCC1`: the Potency entry was “inactive”. In the case of `Cc1ccc(S(=O)(=O)N2CCC[C@H]2C(=O)NC2CCCCC2)cc1` it was “inactive”. Then `Cc1ccc(COC(=O)CCN=C2NS(=O)(=O)c3ccccc32)cc1`, with “inactive”; and `O=C(Nc1ccc(-c2nc3ccccc3[nH]2)cc1)c1c(F)c(F)c(F)c(F)c1F`, with “inactive”.

In the case of `CCN(C(=O)COC(=O)c1ccc(=O)n(Cc2ccccc2)n1)C1CCS(=O)(=O)C1` (stereo not drawn), the Potency entry is “inactive”. On to `Cc1ccc(-c2noc(C3CCCN(C(=O)c4cccc([N+](=O)[O-])c4)C3)n2)o1` (stereo not drawn), for which the Potency result is “inactive”. Then `O=C(COC(=O)/C=C/c1ccc([N+](=O)[O-])cc1)NCc1cccs1`, with “inactive”; and `CS(=O)(=O)NN1C(=O)c2ccccc2NC1c1cccc(O)c1` (stereo not drawn), with “inactive”; and `CC(=O)NC(CC(=O)Nc1nc(-c2ccccc2)c(C(C)=O)s1)c1ccccc1` (stereo not drawn), with “inactive”. In the case of `Cc1cccc(-n2c(-c3ccccc3)c[nH]c2=S)c1C` it was “inactive”; in that of `CCCCn1c(N)c(N(CC)C(=O)c2ccc(C#N)cc2)c(=O)[nH]c1=O`, “inactive”.

In the case of `CCN(C(=O)CSc1nc2cc(C(=O)O)ccc2c(=O)n1Cc1ccccc1)c1ccccc1`, the Potency entry was “inactive”. `COc1ccc(S(=O)(=O)NCC2CC3C=CC2C3)cc1OC` (stereo not drawn): the Potency result is “inactive”. Then `CCCC(=O)Nn1cnc2c(c1=O)C1(CCCCC1)Cc1ccccc1-2`, with “inactive”; and `Cc1cc2cc(CNC(=O)C(C)Oc3ccccc3)ccc2n1C` (stereo not drawn), with “inactive”. In the case of `CNC(=O)C(=O)NCCN1CCN(C(=O)c2ccc([N+](=O)[O-])cc2)CC1`, the Potency entry was “inactive”. `O=C(CNC(=S)N(Cc1ccccc1)Cc1cccnc1)NC1CCCCC1`: the Potency result was “inactive”. Turning to `CN(C)c1nc2n(c(=S)n1)CCS2`, the Potency result is “inactive”. Take `CCC1COC(c2cccn2Cc2ccc(Cl)cc2)=N1` (stereo not drawn): the Potency entry was “inactive”.

With `CCOc1ccccc1NC(=O)COc1ccc2ccc(=O)oc2c1`, the Potency entry was “inactive”. In the case of `Cc1ccc(N(CCCCN2C(=O)c3ccccc3C2=O)C(=O)c2ccc(Cl)s2)cc1`, the Potency result is “inactive”.

For the compound `CCCN1C[C@H](CSC)C[C@@H]2c3cccc4[nH]cc(c34)C[C@H]21`, the Potency was 14.1 µM (active). Regarding `COc1cc(CO)ccc1OCC(=O)Nc1cccc2ccccc12`, the Potency result was “inactive”.

As to `CCOc1ccccc1N1CCN(C(=O)c2cc(S(=O)(=O)N(C)C)ccc2N2CCCC2)CC1`, the Potency result was “inactive”. `CN(C)CCN1C(=O)c2cccc3cc([N+](=O)[O-])cc(c23)C1=O`: the Potency is 7.94 µM (active). Consider `Cc1cc2[nH]c3c(c[n+](C)c4ccccc34)c2cc1C`, for which the Potency was 3.55 µM (active). Regarding `Cc1nn(C2CCS(=O)(=O)C2)c(Cl)c1/C=C/C(=O)OCC(=O)c1c[nH]c2ccccc12` (stereo not drawn), the Potency result is “inactive”. As to `COc1ccc(N(CCC(=O)Nc2ccccc2F)S(=O)(=O)c2ccc(C)cc2C)cc1`, the Potency result was “inactive”. As for `C=CCn1c2ccccc2c2nnc(SCC(=O)NC(C(=O)OC)C(C)C)nc21` (stereo not drawn), the Potency entry was “inactive”. As to `CC(=O)OCC(=O)C1=CCC2C3CCC4=CC(=O)C=CC4(C)C3(F)C(OC(C)=O)CC12C` (stereo not drawn), the Potency entry was “inactive”. For the compound `O=C(CCc1c[nH]c2ccccc12)NCc1ccco1`, the Potency entry was “inactive”. Consider `CCC(Oc1ccccc1F)C(=O)NCCCn1ccnc1` (stereo not drawn), for which the Potency result is “inactive”. For the compound `Cc1ccccc1C(=O)N/N=C1/SCC(=O)N1Cc1ccccc1`, the Potency result was “inactive”. In the case of `Cc1cc(S(=O)(=O)N2CCOCC2)ccc1OCC(=O)Nc1ccc(F)c(Cl)c1`, the Potency result is “inactive”. `COCCNC(=O)Cn1c(=O)n(CCCC(=O)NCc2ccc3c(c2)OCO3)c(=O)c2sccc21`: the Potency entry is “inactive”. For the compound `COc1ccc(NC2CCCN(C(=O)C3(C)CCCCC3)C2)cc1OC` (stereo not drawn), the Potency result was “inactive”. As to `O=C(NCc1cccnc1)c1ccccc1-c1nc(-c2ccccc2)no1`, the Potency entry is “inactive”. Then `Nc1cccc2nc3ccccc3cc12`, with 50.1 µM (active). Then `CCCN(C(=O)c1nn(-c2ccc(C)cc2)c(=O)c2c1c1ccccc1n2C)c1ccccc1C`, with “inactive”.

For the origin of these results see PubChem BioAssay AID651804 (National Center for Advancing Translational Sciences (NCATS), 2012).
